Experimental data taken from PubChem BioAssay (Tox21).
Values without a mark were called inactive. Results filed as inconclusive are left out. A call without a number means that no potency is given here. Calls of active or inactive are those of the source. Unless noted, calls follow the shape of the dose curve; as a rule, active = well fitted curve in the direction sought with a large enough effect in the repeat runs; inconclusive = weak or mixed curves; inactive = no such curve, though single readings can be large; an effect the other way counts as inactive or inconclusive.

How the values were obtained:
[1] = A CellTox Green Cytotoxicity Assay to monitor cytotoxicity in HEK293 cells - 32 hour (AID 1224881); also: nearly all actives have a fitted effect of over 40% in size
Outline: (§1)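 Cytotoxicity was tracked continuously in HEK293 cells by a DNA-binding dye excluded from viable cells. Compounds were transferred in DMSO 5 h after seeding; fluorescence was recorded at intervals up to 40 h.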

[2] = A CellTox Green Cytotoxicity Assay to monitor cytotoxicity in HepG2 cells - 0 hour (AID 1224882); also: nearly all actives have a fitted effect of over 35% in size
Outline: (§2)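 Real-time, homogeneous cytotoxicity readout: dead-cell DNA staining by CellTox Green in HepG2 monolayers, fluorescence measured at timed intervals up to 40 h of continuous compound exposure.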

[3] = A CellTox Green Cytotoxicity Assay to monitor cytotoxicity in HepG2 cells - 32 hour (AID 1224883); also: nearly all actives have a fitted effect of over 50% in size
Outline: as §2

[4] = A CellTox Green Cytotoxicity Assay to monitor cytotoxicity in HEK293 cells - 8 hour (AID 1224884); also: nearly all actives have a fitted effect of over 35% in size
Outline: as §1

[5] = qHTS RealTime-Glo MT Cell Viability Assay in HepG2 cells - 16 hour (AID 1224885); also: nearly all actives have a fitted effect of over 50% in size
Outline: (§3)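 Compound treatment began 5 h after plating HepG2 cells (600/well) with NanoLuc luciferase and prosubstrate. Plates stayed at 37 C for 40 h; luminescence was captured at six time points, 0 h through 40 h.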

[6] = qHTS RealTime-Glo MT Cell Viability Assay in HEK293 cells - 24 hour (AID 1224886); also: top concentration of the series differs between compounds; nearly all actives have a fitted effect of over 50% in size
Outline: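 Quantitative high-throughput screen of the Tox21 10K library in HEK293: cells and RealTime-Glo reagents plated together, compound added at 5 h, luminescence monitored through 40 h at 37 C.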

[7] = qHTS RealTime-Glo MT Cell Viability Assay in HEK293 cells - 8 hour (AID 1224887); also: top concentration of the series differs between compounds; nearly all actives have a fitted effect of over 50% in size
Outline: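 Nonlytic bioluminescent viability monitoring. HEK293 at 600 cells/well with reagent; 5 h settle; compound transfer by pintool; plates held at 37 C and read at set time points.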

[8] = A CellTox Green Cytotoxicity Assay to monitor cytotoxicity in HEK293 cells - 16 hour (AID 1224888); also: nearly all actives have a fitted effect of over 35% in size
Outline: as §1

[9] = qHTS RealTime-Glo MT Cell Viability Assay in HepG2 cells - 0 hour (AID 1224889); also: nearly all actives have a fitted effect of over 50% in size
Outline: as §3

[10] = A CellTox Green Cytotoxicity Assay to monitor cytotoxicity in HepG2 cells - 8 hour (AID 1224890); also: nearly all actives have a fitted effect of over 45% in size
Outline: as §2

[11] = qHTS assay to identify small molecule antagonists of the estrogen receptor alpha (ER-alpha) signaling pathway using the BG1 cell line in the presence of 0.1 nM 17-beta-estradiol - cell viability counter screen (AID 1259241); also: nearly all actives have a fitted effect of over 40% in size
Outline: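 CellTiter-Fluor read (30 min, 37C) on ER-alpha/ERE-luc VM7Luc4E2 cells; 22 hr compound treatment; agonist 0.1 nM E2 final; same-well multiplex.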

[12] = qHTS assay to identify small molecule antagonists of the androgen receptor (AR) signaling pathway using the MDA cell line in the presence of 0.5 nM R1881 - cell viability counter screen (AID 1259242); also: nearly all actives have a fitted effect of over 45% in size
Outline: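 Cytotoxicity toward MDA-kb2 cells is measured by CellTiter-Fluor live-cell protease fluorescence after 16 hr compound exposure at 37C in the presence of 0.5 nM R1881 stimulator.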

[13] = molecular target: Estrogen receptor (Homo sapiens) (UniProt P03372); experiment: qHTS assay to identify small molecule antagonists of the estrogen receptor alpha (ER-alpha) signaling pathway using the BG1 cell line in the presence of 0.1 nM 17-beta-estradiol (AID 1259244); also: nearly all actives have a fitted effect of over 50% in size
Sequence of Estrogen receptor (Homo sapiens) (P03372 whole entry, looked up): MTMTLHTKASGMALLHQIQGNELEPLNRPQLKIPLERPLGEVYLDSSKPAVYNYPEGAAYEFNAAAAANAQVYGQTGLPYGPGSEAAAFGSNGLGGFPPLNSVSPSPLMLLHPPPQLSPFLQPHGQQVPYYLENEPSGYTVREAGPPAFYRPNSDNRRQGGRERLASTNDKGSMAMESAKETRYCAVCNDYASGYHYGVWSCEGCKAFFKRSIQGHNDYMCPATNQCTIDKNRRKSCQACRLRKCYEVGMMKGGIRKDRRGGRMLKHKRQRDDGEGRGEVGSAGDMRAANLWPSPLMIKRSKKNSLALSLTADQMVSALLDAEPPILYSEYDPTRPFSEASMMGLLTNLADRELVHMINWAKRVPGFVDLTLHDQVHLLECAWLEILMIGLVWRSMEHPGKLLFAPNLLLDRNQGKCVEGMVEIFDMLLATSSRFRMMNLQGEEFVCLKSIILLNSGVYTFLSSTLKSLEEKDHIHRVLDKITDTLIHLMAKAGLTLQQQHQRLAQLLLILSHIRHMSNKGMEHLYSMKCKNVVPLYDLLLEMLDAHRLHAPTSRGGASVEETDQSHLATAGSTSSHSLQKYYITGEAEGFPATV
Outline: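 After 5 days in hormone-depleted medium (charcoal-stripped serum, no phenol red), VM7Luc4E2 cells were seeded, incubated 24 h, then co-treated with compound and 0.1 nM (final) estradiol for 22 h before luminescence detection.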

[14] = qHTS assay to identify small molecule HDAC inhibitors (AID 1259364); also: nearly all actives have a fitted effect of over 45% in size; also: potency is read from the fitted curve at half-maximal effect
Outline: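 Homogeneous cell-based luminescent assay of endogenous class I/II HDAC activity; HCT-116 cells, 2 h compound exposure, 30 min HDAC-Glo development at RT.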

[15] = qHTS assay to identify small molecule HDAC inhibitors - cell viability counter screen (AID 1259365)
Outline: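 To flag cytotoxic hits, 1,500 wild-type HCT-116 cells per well, plated the day before, receive test compounds for 2hr at 37 C before CellTiter-Glo reagent and a luminescence read.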

[16] = qHTS assay to identify small molecule agonists of the sonic hedgehog signaling (Shh) pathway - cell viability counter screen (AID 1259366); also: nearly all actives have a fitted effect of over 50% in size
Outline: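 Fluorescence from CellTiter-Fluor reports live cells in this counter screen. NIH/3T3-derived Gli1-Luc reporter cells receive test compounds for 24hr at 37C; reagent goes in at 23hr.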

[17] = qHTS assay to identify small molecule antagonists of the sonic hedgehog signaling (Shh) pathway - cell viability counter screen (AID 1259367); also: nearly all actives have a fitted effect of over 55% in size
Outline: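 Cells: 3T3 Gli1-Luc, 2,000/well, 4 hr pre-incubation. Compounds in DMSO, then conditioned medium. Incubation 24 hr, 37C, 5% CO2. CellTiter-Fluor at 23 hr, 1 hr, fluorescence.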

[18] = qHTS assay to identify small molecule agonists of the sonic hedgehog signaling (Shh) pathway (AID 1259368; calls by dose curve;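 also: NIH/3T3-derived 3T3Gli1-Luc cells carrying a stable Gli1-driven firefly luciferase reporter; series mostly up to about 92 µM; nearly all actives have a fitted effect of over 15% in size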)
Outline: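 Steps: seed 3T3 Gli1-Luc cells, incubate 4 hr at 37 C, pin-transfer compounds in DMSO alongside a positive control, incubate 24 hr, add luciferase detection reagent, wait 30 min at room temperature, read luminescence.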

[19] = molecular target: Androgen receptor (Homo sapiens) (UniProt P10275); experiment: qHTS assay to identify small molecule antagonists of the androgen receptor (AR) signaling pathway using the MDA cell line in the presence of 0.5 nM R1881 (AID 1259243); also: nearly all actives have a fitted effect of over 50% in size
Sequence of Androgen receptor (Homo sapiens) (P10275 whole entry, looked up): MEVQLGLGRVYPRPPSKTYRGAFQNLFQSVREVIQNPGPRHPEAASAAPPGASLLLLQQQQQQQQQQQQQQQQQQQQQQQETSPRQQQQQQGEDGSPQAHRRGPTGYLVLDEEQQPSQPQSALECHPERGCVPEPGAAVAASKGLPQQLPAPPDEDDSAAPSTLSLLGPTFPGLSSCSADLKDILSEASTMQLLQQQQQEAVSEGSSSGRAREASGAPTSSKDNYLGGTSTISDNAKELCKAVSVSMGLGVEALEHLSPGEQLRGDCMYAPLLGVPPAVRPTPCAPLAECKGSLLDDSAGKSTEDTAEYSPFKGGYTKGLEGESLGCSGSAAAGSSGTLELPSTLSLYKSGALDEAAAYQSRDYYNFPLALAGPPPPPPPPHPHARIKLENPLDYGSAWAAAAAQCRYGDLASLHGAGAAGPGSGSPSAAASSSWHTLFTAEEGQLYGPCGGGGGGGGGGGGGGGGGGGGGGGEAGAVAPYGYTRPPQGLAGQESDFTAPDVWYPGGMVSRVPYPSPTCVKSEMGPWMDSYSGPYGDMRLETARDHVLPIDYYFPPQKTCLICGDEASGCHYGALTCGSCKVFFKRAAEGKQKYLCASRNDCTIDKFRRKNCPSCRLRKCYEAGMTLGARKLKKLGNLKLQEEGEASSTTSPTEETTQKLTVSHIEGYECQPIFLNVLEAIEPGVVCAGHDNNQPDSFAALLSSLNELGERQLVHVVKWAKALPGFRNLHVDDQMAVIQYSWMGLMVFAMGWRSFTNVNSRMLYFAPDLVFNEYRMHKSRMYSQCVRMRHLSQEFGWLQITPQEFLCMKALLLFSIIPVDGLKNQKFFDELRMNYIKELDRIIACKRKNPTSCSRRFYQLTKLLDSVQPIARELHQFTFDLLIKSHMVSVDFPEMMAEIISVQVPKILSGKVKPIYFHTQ
Outline: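 Steps: seed MDA-kb2 cells, incubate 5 hr at 37C; pin-transfer compounds in DMSO; add R1881 to 0.5 nM final; incubate 16 hr; add ONE-Glo, wait 30 min at room temperature; read luminescence.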

[20] = qHTS assay to identify small molecule phospholipidosis (PLD) inducers (AID 1259344; active = well fitted curve in the direction sought with a large enough effect; an effect the other way counts as inactive or inconclusive)
Outline: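 Phospholipidosis is scored by imaging LipidTOX-stained pits in HepG2 cells exposed to compound for 24 h at 37 C; pit counts and integrated intensities per well and per cell serve as outputs.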

| SMILES | Potency [1] | Potency [2] | Potency [3] | Potency [4] | Potency [5] | Potency [6] | Potency [7] | Potency [8] | Potency [9] | Potency [10] | Potency [11] | Potency [12] | Potency [13] | Potency [14] | Potency [15] | Potency [16] | Potency [17] | outcome [18] | Potency [19] | Potency [20] |
| --- | --- | --- | --- | --- | --- | --- | --- | --- | --- | --- | --- | --- | --- | --- | --- | --- | --- | --- | --- | --- |
| O=C(OCCc1ccccc1)c1ccccc1 | inactive | inactive | inactive | inactive | inactive | inactive | inactive | inactive | inactive | inactive | inactive | inactive | inactive | 9.69 µM (active) | inactive | inactive | inactive |  |  |  |
| C#Cc1cccc(Nc2ncnc3cc(OCCOC)c(OCCOC)cc23)c1 | inactive | inactive | inactive | inactive | inactive | inactive | inactive | inactive | inactive | inactive | inactive | inactive | inactive | inactive | inactive |  |  | inactive |  |  |
| O=CC1CC=CCC1 (stereo not drawn) | inactive | inactive | inactive | inactive | inactive | inactive | inactive | inactive | inactive | inactive | inactive | inactive | inactive | inactive |  | inactive | inactive |  | inactive |  |
| CC1OC(=O)C(C)OC1=O (stereo not drawn) | inactive | inactive | inactive | inactive | inactive | inactive | inactive | inactive | inactive | inactive | inactive | inactive | inactive |  | inactive | inactive | inactive | inactive |  |  |
| CC1CCC(=O)C1=O (stereo not drawn) | inactive | inactive | inactive | inactive | inactive | inactive | inactive | inactive | inactive | inactive | inactive | inactive | inactive | inactive | inactive | inactive | inactive | inactive |  |  |
| CCCCCCCCCCCC(=O)OC[C@@H](O)[C@H]1OC[C@H](OCCO)[C@H]1OCCO | inactive | inactive | inactive | inactive | inactive | inactive | inactive | inactive | inactive | inactive | inactive | inactive | inactive |  | inactive | inactive | inactive | inactive |  |  |
| OC(C#CCN1CCCC1)(c1ccccc1)c1ccccc1 | inactive | inactive | inactive | inactive | inactive | inactive | inactive | inactive | inactive | inactive | inactive | inactive |  | inactive | inactive | inactive |  | inactive |  | inactive |
| Cc1cccc(C)c1NC(=O)CN(CC(=O)O)CC(=O)O | inactive | inactive | inactive | inactive | inactive | inactive | inactive | inactive | inactive | inactive | inactive | inactive |  | inactive | inactive | inactive | inactive | inactive |  | inactive |
| CCOCC(O)COc1ccc(NC(=O)CC[S+](C)C)cc1 (stereo not drawn) | inactive | inactive | inactive | inactive | inactive | inactive | inactive | inactive | inactive | inactive | inactive | inactive | inactive |  |  |  | inactive | inactive |  |  |
| CC(=O)OC[C@H]1O[C@@H](n2ncc(=O)[nH]c2=O)[C@H](OC(C)=O)[C@@H]1OC(C)=O | inactive | inactive | inactive | inactive | inactive | inactive | inactive | inactive | inactive | inactive | inactive | inactive | inactive | inactive |  | inactive | inactive | inactive | inactive | inactive |
| Cc1cc(C(=O)O)ccc1[N+](=O)[O-] | inactive | inactive | inactive | inactive | inactive | inactive | inactive | inactive | inactive | inactive | inactive | inactive | inactive | inactive | inactive | inactive | inactive | inactive |  |  |
| O=C1CCC(=O)O1 | inactive | inactive | inactive | inactive | inactive | inactive | inactive | inactive | inactive | inactive | inactive | inactive | inactive | inactive | inactive | inactive | inactive |  |  |  |
| O=C1C(O)=C(O)C(=O)C(O)=C1O | inactive | inactive | inactive | inactive | inactive | inactive | inactive | inactive | inactive | inactive | inactive | inactive | inactive | inactive | inactive | inactive | inactive |  |  | inactive |
| CC[N+](C)(CC)CCOC(=O)C(O)(c1ccccc1)C1CCCCC1 (stereo not drawn) | inactive | inactive | inactive | inactive | inactive | inactive | inactive | inactive | inactive | inactive | inactive | inactive | inactive | inactive | inactive | inactive | inactive | inactive |  | inactive |
